# Reference: article PMC11062922 (Nature Chemical Biology, 2023)
# Read-outs that look alike come from different tables or passages of the source.
# Assays:
# Parameters in all cases: species or system human, MV4-11 + K-562 + COLO205 + SK-N-BE2 + OVCAR-8
# EGFR = details: read-out: apparent Kd, compound concentrations: 100 nM and 1000 nM (sheet 'Samples'), n = 1
# MAP3K12 = details: read-out: apparent Kd; compound concentrations: 100 nM and 1000 nM (sheet 'Samples'), CATDS: 0.23080963599757501; n = 1
# PIK3CD = details: read-out: apparent Kd, compound concentrations: 100 nM and 1000 nM (sheet 'Samples'), n = 1
# TTN = details: read-out: apparent Kd; compound concentrations: 100 nM and 1000 nM (sheet 'Samples'), CATDS: 0.640536562241112; n = 1
# RIPK2 = details: read-out: apparent Kd, compound concentrations: 100 nM and 1000 nM (sheet 'Samples'), n = 1
# JAK2 = details: read-out: apparent Kd; compound concentrations:100 nM and 1000 nM (sheet 'Samples'); n = 1
# PRKACG = details: read-out: apparent Kd; compound concentrations:100 nM and 1000 nM (sheet 'Samples'); n = 1
# PGK1 = details: read-out: apparent Kd; compound concentrations:100 nM and 1000 nM (sheet 'Samples'); n = 1
# EPHA1 = details: read-out: apparent Kd; compound concentrations: 100 nM and 1000 nM (sheet 'Samples'), CATDS: 0.101565778514596; n = 1
# EPHA2 = details: read-out: apparent Kd; compound concentrations: 100 nM and 1000 nM (sheet 'Samples'), CATDS: 6.7925989209778895E-2; n = 1
# EPHA4 = details: read-out: apparent Kd; compound concentrations: 100 nM and 1000 nM (sheet 'Samples'), CATDS: 7.2128070641764394E-2; n = 1
# EPHA5 = details: read-out: apparent Kd; compound concentrations: 100 nM and 1000 nM (sheet 'Samples'), CATDS: 6.7106289127757499E-2; n = 1
# EPHA7 = details: read-out: apparent Kd; compound concentrations: 100 nM and 1000 nM (sheet 'Samples'), CATDS: 5.7157289588894301E-2; n = 1
# EPHB2 = details: read-out: apparent Kd; compound concentrations: 100 nM and 1000 nM (sheet 'Samples'), CATDS: 6.4850076698592204E-2; n = 1
# EPHB4 = details: read-out: apparent Kd; compound concentrations: 100 nM and 1000 nM (sheet 'Samples'), CATDS: 0.111344717085302; n = 1
# FLT4 = details: read-out: apparent Kd; compound concentrations: 100 nM and 1000 nM (sheet 'Samples'), CATDS: 5.9092612801250499E-2; n = 1
# MAPK14 = details: read-out: apparent Kd, n = 1
# MAPKAPK2 = details: read-out: apparent Kd, n = 1
# NNT = details: read-out: apparent Kd; compound concentrations: 100 nM and 1000 nM (sheet 'Samples'), CATDS: 5.7006998713096203E-2; n = 1
# RET = details: read-out: apparent Kd; compound concentrations: 100 nM and 1000 nM (sheet 'Samples'), CATDS: 0.20598352545457299; n = 1
# TESK2 = details: read-out: apparent Kd; compound concentrations: 100 nM and 1000 nM (sheet 'Samples'), CATDS: 0.39865436806100402; n = 1
# PIK3CG = details: read-out: apparent Kd, compound concentrations: 100 nM and 1000 nM (sheet 'Samples'), n = 1
# NQO1 = details: read-out: apparent Kd, compound concentrations: 100 nM and 1000 nM (sheet 'Samples'), n = 1
# EIF2AK1 = details: read-out: apparent Kd; compound concentrations:100 nM and 1000 nM (sheet 'Samples'); n = 1
# GAK = details: read-out: apparent Kd; compound concentrations:100 nM and 1000 nM (sheet 'Samples'); n = 1
# MAPK11 = details: read-out: apparent Kd; compound concentrations:100 nM and 1000 nM (sheet 'Samples'); n = 1
# MAPK8 = details: read-out: apparent Kd; compound concentrations:100 nM and 1000 nM (sheet 'Samples'); n = 1
# MAPK9 = details: read-out: apparent Kd; compound concentrations:100 nM and 1000 nM (sheet 'Samples'); n = 1
# PIP4K2C = details: read-out: apparent Kd; compound concentrations:100 nM and 1000 nM (sheet 'Samples'); n = 1
# SIK2 = details: read-out: apparent Kd; compound concentrations:100 nM and 1000 nM (sheet 'Samples'); n = 1
# SIK3 = details: read-out: apparent Kd; compound concentrations:100 nM and 1000 nM (sheet 'Samples'); n = 1
# TAOK2 = details: read-out: apparent Kd; compound concentrations:100 nM and 1000 nM (sheet 'Samples'); n = 1
# [1] = compound concentrations:100 nM and 1000 nM (sheet 'Samples')
compound,measurement,setting,value
Cl.Fc1ccccc1COc1ccc(Nc2ncnc3ccc(-c4nnc(C(F)(F)F)o4)cc23)cc1Cl [GW424170A],potency estimated from few doses,EGFR; CATDS: 0.318491462582081,448 nM
same,potency estimated from few doses,MAP3K12,1290 nM
same,potency estimated from few doses,PIK3CD; CATDS: 0.65461148719951301,104 nM
Cl.O=S(=O)(c1cccc(F)c1)c1ccc(Nc2ncnc3cc(Br)sc23)cc1Cl [GSK306886A],potency estimated from few doses,EGFR; CATDS: 0.33527903035184697,1350 nM
same,potency estimated from few doses,PIK3CD; CATDS: 0.982888258017659,11.9 nM
c1ccc(COc2ccc(Nc3ncnc4ccc(-c5ccco5)cc34)cc2)cc1 [GW284372X],potency estimated from few doses,EGFR; CATDS: 0.410036232309059,781 nM
same,potency estimated from few doses,TTN,304 nM
Cn1cncc1-c1cc2c(Nc3ccc(OCc4ccccc4)cc3)ncnc2cn1 [GW281179X],potency estimated from few doses,EGFR; CATDS: 0.48641322117949298,124 nM
same,potency estimated from few doses,RIPK2; CATDS: 0.514367617378505,111 nM
O=C(O)C(F)(F)F.O=S1CCN(Cc2ccc(-c3ccc4ncnc(Nc5ccc(OCc6cccc(F)c6)c(Cl)c5)c4c3)o2)CC1 [GW576609A],potency estimated from few doses,EGFR; CATDS: 0.496271215913483,306 nM
same,potency estimated from few doses,JAK2,1050 nM
same,potency estimated from few doses,PRKACG,781 nM
CS(=O)(=O)CCNCc1nc(-c2ccc3ncnc(Nc4ccc(OCc5cccc(F)c5)c(Cl)c4)c3c2)cs1.Cl [GW583340C],potency estimated from few doses,EGFR; CATDS: 0.528390210256103,96.3 nM
same,potency estimated from few doses,PGK1,119 nM
COc1cc2ncnc(Nc3cccc(Cl)c3F)c2cc1O[C@H]1CC[C@H]([C@@H]2NCCNC2=O)CC1 [BI00133844],potency estimated from few doses,EGFR; CATDS: 0.60963151876595101,15.4 nM
same,potency estimated from few doses,EPHA1,403 nM
same,potency estimated from few doses,EPHA2,1060 nM
same,potency estimated from few doses,EPHA4,898 nM
same,potency estimated from few doses,EPHA5,1090 nM
same,potency estimated from few doses,EPHA7,1800 nM
same,potency estimated from few doses,EPHB2,1200 nM
same,potency estimated from few doses,EPHB4,332 nM
same,potency estimated from few doses,FLT4,1600 nM
same,potency estimated from few doses,"MAPK14; compound concentrations: 100 nM and 1000 nM (sheet 'Samples'), CATDS: 5.8794914903048702E-2",1630 nM
same,potency estimated from few doses,"MAPKAPK2; compound concentrations: 100 nM and 1000 nM (sheet 'Samples'), CATDS: 6.3284106262713205E-2",1290 nM
same,potency estimated from few doses,NNT,1810 nM
same,potency estimated from few doses,RET,99 nM
Cl.O=S(=O)(CCNCc1ccc(-c2ccc3ncnc(Nc4ccc(OCc5cccc(F)c5)c(Cl)c4)c3c2)o1)c1ccccc1 [GW633459A],potency estimated from few doses,EGFR; CATDS: 0.67043836864821504,597 nM
same,potency estimated from few doses,TESK2,1830 nM
CC(=O)Nc1cccc(C#Cc2cncnc2Nc2ccc(OCc3cccc(F)c3)c(Cl)c2)n1 [GW794726X],potency estimated from few doses,EGFR; CATDS: 0.81532426513796596,184 nM
same,potency estimated from few doses,PIK3CG; CATDS: 0.36055601865019399,1440 nM
COc1ccc2ncnc(Nc3ccc(OCc4ccccc4)cc3)c2c1.Cl [GI261520A],potency estimated from few doses,EGFR; CATDS: 0.82087147453604603,67.2 nM
same,potency estimated from few doses,PIK3CG; CATDS: 0.25285428644367502,1240 nM
same,potency estimated from few doses,RIPK2; CATDS: 0.26130568040748398,1100 nM
CN(C)C(=O)O[C@@H]1CN[C@@H](C#Cc2cc3ncnc(Nc4ccc(OCc5cccc(F)c5)c(Cl)c4)c3s2)C1 [GSK238063A],potency estimated from few doses,EGFR; CATDS: 0.84282841422731203,175 nM
same,potency estimated from few doses,NQO1; CATDS: 0.35542679551124801,1700 nM
CC(=O)NCc1cccc(C#Cc2cncnc2Nc2ccc(OCc3cccc(F)c3)c(Cl)c2)c1 [GW807930X],potency estimated from few doses,EGFR; CATDS: 0.88842612806031096,149 nM
same,potency estimated from few doses,NQO1; CATDS: 0.34789699583550798,2230 nM
CS(=O)(=O)CCNCc1coc(-c2ccc3ncnc(Nc4ccc(OCc5ccccc5)cc4)c3c2)c1 [GW566221B],potency estimated from few doses,EGFR; CATDS: 0.90978509927548601,43.8 nM
same,potency estimated from few doses,RIPK2; CATDS: 0.34472781375122202,839 nM
Cn1c(=O)c(-c2ccccc2Cl)cc2cnc(NC3CCOCC3)nc21 [RO3303470-000],potency estimated from few doses,EIF2AK1,1090 nM
same,potency estimated from few doses,GAK,695 nM
same,potency estimated from few doses,MAPK11,20.2 nM
same,potency estimated from few doses,MAPK14; [1],24 nM
same,potency estimated from few doses,MAPK8,318 nM
same,potency estimated from few doses,MAPK9,202 nM
same,potency estimated from few doses,MAPKAPK2; [1],12.5 nM
same,potency estimated from few doses,PIP4K2C,1140 nM
same,potency estimated from few doses,SIK2,1330 nM
same,potency estimated from few doses,SIK3,604 nM
same,potency estimated from few doses,TAOK2,1880 nM
